About 83,000 compounds went through this panel and 20% of them were active in at least one assay; those are over-represented in the sample as a whole.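 In brief: 96-well plates, 48 h treatment, single concentration, percent growth endpoint.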 Values without a mark were called inactive. Active and inactive are the calls of the source. Rule for the calls: active = growth percent below 10; inactive = the rest.
Assays:
Assay in all cases: NCI-60 one-dose screen, 48 h (100 = growth as untreated, 0 = no growth, -100 = all killed)
Conditions in all cases: 10 µM unless noted
HCT-15 colon = tested on: HCT-15 colon
HT29 colon = tested on: HT29 colon
SNB-75 CNS = tested on: SNB-75 CNS
SNB-19 CNS = tested on: SNB-19 CNS
U251 CNS = tested on: U251 CNS
PC-3 prostate = tested on: PC-3 prostate
SK-MEL-5 melanoma = tested on: SK-MEL-5 melanoma
UACC-62 melanoma = tested on: UACC-62 melanoma
LOX IMVI melanoma = tested on: LOX IMVI melanoma
SK-MEL-28 melanoma = tested on: SK-MEL-28 melanoma
SK-MEL-2 melanoma = tested on: SK-MEL-2 melanoma
EKVX NSCLC = tested on: EKVX NSCLC
SN12C renal = tested on: SN12C renal
UO-31 renal = tested on: UO-31 renal
TK-10 renal = tested on: TK-10 renal
ACHN renal = tested on: ACHN renal
CAKI-1 renal = tested on: CAKI-1 renal
A498 renal = tested on: A498 renal
CCRF-CEM leukemia = tested on: CCRF-CEM leukemia
MOLT-4 leukemia = tested on: MOLT-4 leukemia

| Compound | growth (HCT-15 colon) | growth (HT29 colon) | growth (SNB-75 CNS) | growth (SNB-19 CNS) | growth (U251 CNS) | growth (PC-3 prostate) | growth (SK-MEL-5 melanoma) | growth (UACC-62 melanoma) | growth (LOX IMVI melanoma) | growth (SK-MEL-28 melanoma) | growth (SK-MEL-2 melanoma) | growth (EKVX NSCLC) [%] | growth (SN12C renal) | growth (UO-31 renal) | growth (TK-10 renal) | growth (ACHN renal) | growth (CAKI-1 renal) | growth (A498 renal) | growth (CCRF-CEM leukemia) | growth (MOLT-4 leukemia) |
| --- | --- | --- | --- | --- | --- | --- | --- | --- | --- | --- | --- | --- | --- | --- | --- | --- | --- | --- | --- | --- |
| O=c1[nH]cnc2c1C(c1ccc(Br)cc1)c1sc3c(F)cccc3c1O2 (stereo not given) | 99.2% | 104% | 85.1% | 91.8% | 95.9% | 82.9% | 98.7% | 82.5% | 99.2% | 105% | 110% | 90.9 | 98.3% | 76% | 107% | 95.1% | 82.1% | 104% | -50.7% (active) | 37% |
| FC(F)(F)c1[nH]ncc1-c1nc2c(N3CCCCC3)cc3[nH]ncc3c2c2c1CCCC2 | 5.17% (active) | 1.21% (active) | -73.8% (active) | 7.25% (active) | 3.57% (active) | 0.448% (active) | -68.2% (active) | -49.9% (active) | -68.9% (active) | -6.99% (active) | -34% (active) | 13.2 | 2.49% (active) | -19.6% (active) | 1.88% (active) | 4.67% (active) | 5.43% (active) | -71.6% (active) | 4.61% (active) | -0.165% (active) |
| Cc1cc(N2CCCCC2)nc(N2CCN(CC(=O)Nc3ccc4c(ccn4Cc4ccccc4)c3)CC2)n1 | 48.1% | 12.4% | 66.4% | 70% | 40.3% | 38.7% | 57.6% | 56.5% | 60.7% | 73.7% | 65.6% | 62.1 | 64.2% | 30% | 84% | 76.6% | 56.3% | 8.63% (active) | 64.5% | 52.6% |
| O=S(=O)(c1ccccc1)N1CCCN(c2nc(-c3ccccc3)nc3nc(-c4ccccc4)oc23)CC1 | 109% | 109% | 88.5% | 101% | 107% | 105% | 103% | 102% | 99.9% | 110% | 108% | 107 | 98.5% | 85.3% | 114% | 104% | 91.7% | 96.9% | 105% | 100% |
| COc1cccc(/C=C/C(=O)c2cc3c(N)c(C(=O)Nc4cccc(Cl)c4C)sc3nc2C)c1 | -57.4% (active) | -80.7% (active) | -1.75% (active) | -35.7% (active) | -78.4% (active) | 13.9% | -31.3% (active) | 1.73% (active) | -64.2% (active) | 16.3% | -17.3% (active) | 39.8 | -22.7% (active) | -43.4% (active) | -18% (active) | 6.8% (active) | -47.4% (active) | -13.2% (active) | 7.19% (active) | 14.3% |
| O=c1ccc2nc(C(F)(F)F)nn(-c3ccccc3)c-2c1 | -79.7% (active) | -64.3% (active) | 86.5% | 93.5% | 69.7% | 84.6% | 32.7% | 66.4% | 4.3% (active) | 35.7% | 78.3% | 95.8 | 67.9% | 24% | -98% (active) | -89% (active) | 56% | 80% | -0.269% (active) | -20.5% (active) |
| COc1ccc(Cc2nnc(Nc3nc4ccccc4s3)s2)cc1 | 92.4% | 110% | 92.2% | 94.2% | 98.2% | 108% | 96.5% | 89.6% | 96.4% | 92.3% | 107% | 96.1 | 94.2% | 81.2% | 103% | 97.2% | 96.1% | 97.8% | 97.7% | 105% |
| CC(O)c1ncc(/C=C2\SC(=S)N(Cc3ccccc3)C2=O)s1 (stereo not given) | 97.4% | 59.4% | 102% | 106% | 87.9% | 97.3% | 93.7% | 99.4% | 92.7% | 92.2% | 91% | 101 | 110% | 85.8% | 33.7% | 95.6% | 93.4% | 100% | 98.6% | 108% |
